From PubChem BioAssay
NS1 function inh: qHTS Assay for Inhibitors of Influenza NS1 Protein Function. Potency, µM (top dose mostly 46.1 µM), for inactives: at the top dose activity, positive = more growth. hit rate 0.4% among 270,000. AID 2326, 2010; calls by dose curve; also: actives are rising curves; nearly all actives have a fitted effect of over 50% in size
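S. cerevisiae expressing influenza A NS1, grown in glucose, washed, then diluted 1:100 into pH 6.0 -URA galactose medium with 23 nl compound. Growth recovery read as OD600; NS1-free strain serves as control.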
VACV mCherry inh: qHTS for Stage-Specific Inhibitors of Vaccinia Orthopoxvirus: mCherry Reporter Primary qHTS; Vaccinia virus mCherry reporter infection, fluorescence; Potency, µM (top dose mostly 36.5 µM), for inactives: top-dose activity change, negative = inhibition, actives largely listed as inhibitors; hit rate 0.63% among 310,000; calls by dose curve; tested in A549 cells; also: % is scaled to controls: 0 for no effect and ±100 for the full control effect; nearly all actives have a fitted effect of over 35% in size
Pf growth 48h: Primary qHTS for delayed death inhibitors of the malarial parasite plastid, 48 hour incubation; P. falciparum luciferase growth in erythrocytes, 48 h; Potency, µM (titrated, usually from 28.7 µM), for inactives: top-dose activity change, negative = inhibition, most hits filed as inhibitors; hit rate 5.9% among 310,000; AID 504832, 2011; also: % is scaled to controls: 0 for no effect and ±100 for the full control effect
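Growth was read as firefly luciferase luminescence after a 48 h, 37 C, 5% CO2 exposure of compounds to reporter-bearing P. falciparum cultures (0.1% parasitemia, 2% hematocrit final) in Albumax-supplemented RPMI 1640.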
HCV inh: qHTS Assay for Inhibitors of Hepatitis C Virus (HCV). Potency, µM (top dose mostly 41.8 µM), for inactives: at the highest dose activity change, negative = inhibition, hits mostly inhibitors. AID 651820, 2012. hit rate 3.4% among 340,000. Huh7.5.1 HCVcc-Cre infection, luciferase reporter, 44 h; also: % is scaled to controls: 0 for no effect and ±100 for the full control effect
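1,000 cells/well; 4 h culture; + compound; + HCVcc-Cre (~0.5 moi); 44 h; luciferase substrate, RT 15 min; read 15 sec.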
Vaccinia Venus: qHTS for Stage-Specific Inhibitors of Vaccinia Orthopoxvirus: Venus Reporter Primary qHTS; hit rate 0.46% among 330,000; Potency, µM (top dose mostly 36.5 µM), for inactives: at the top dose activity change, negative = inhibition, most hits filed as inhibitors; Vaccinia virus Venus reporter expression, fluorescence; calls by dose curve; tested in A549 cells; also: % is scaled to controls: 0 for no effect and ±100 for the full control effect; nearly all actives have a fitted effect of over 30% in size
Pf growth 96h: Primary qHTS for delayed death inhibitors of the malarial parasite plastid, 96 hour incubation. P. falciparum luciferase reporter growth, 96 h. Potency, µM (doses to about 28.7 µM), without a hit: at the top dose activity change, negative = inhibition, most hits filed as inhibitors. hit rate 6.9% among 320,000. AID 504834, 2011; also: % is scaled to controls: 0 for no effect and ±100 for the full control effect
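Plates of compound plus infected erythrocytes (2% hematocrit, 0.05% parasitemia final) incubate 96 hours, 37 C, 5% CO2. Detection reagent added; reduced luminescence from the parasites' luciferase reporter flags inhibition.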
Numbers without * were called inactive; i = inactive; ? = inconclusive; . = no result given; [ ] = dose if it differs, or a comment. Rows were chosen to be rich in hits. Some 11% of all compounds tested hit in one or more screens of this group. Unless noted, calls follow the shape of the dose curve; as a rule, active = well fitted inhibition curve with a large enough effect; inconclusive = small, poorly fitted or top-dose-only effect, or another doubt; inactive = no such curve, though single readings can be large or run the other way. Potency is read from the fitted curve at half-maximal effect.

SMILES	NS1 function inh	VACV mCherry inh	Pf growth 48h	HCV inh	Vaccinia Venus	Pf growth 96h
COc1cc(/C=N/Nc2ccccc2)ccc1O	2%	-17%	?	-11%	-12%	10µM*
COc1ccc(CCNC(=O)[C@@H](NC(=O)N2CC(=O)Nc3ccccc32)C(C)C)cc1OC	-8%	.	-20%	3%	.	12µM*
Cc1cccc(N=C2NC(=O)/C(=C/c3cccn3C)S2)c1	-2%	.	?	11µM*	.	?
O=C(N/N=C/c1ccccc1O)C1CC(=O)N(c2ccc(Cl)cc2)C1 (configuration not stated)	3%	.	12µM*	?	.	77%
COc1ccc(O)cc1	.	27%	-7%	0.79µM*	21%	?
Cc1ccnc2c(N3C(=O)C4C5c6ccccc6C(c6ccccc65)C4C3=O)cccc12 (configuration not stated)	-8%	.	?	?	.	5.2µM*
CC(C)(C)c1nnc(NC(=O)CCS(=O)(=O)Cc2ccccc2)s1	3%	?	-16%	-1%	?	23%
N#CCCN(C(=O)COc1ccc(C#N)cc1)c1ccc(F)cc1	.	-18%	?	-6%	-7%	3%
CCn1c(=O)cc(SCC(=O)Nc2ccc3c(c2)OCCO3)c2ccccc21	5%	.	83%	?	.	.
CC(=O)N1c2ccc(S(=O)(=O)N3CCC(C(=O)Nc4ccc(C)cn4)CC3)cc2CC1C (configuration not stated)	-21%	.	?	11µM*	.	?
COc1ccccc1CNc1nc(NCc2cccc(OC)c2OC)c2sccc2n1	.	-10%	.	.	-13%	.
O=C(CCS(=O)(=O)c1ccc(Br)cc1)Nc1ccc(Cl)c(C(F)(F)F)c1	.	11µM*	.	.	?	.
COCCNc1nnc(SCC(=O)c2c[nH]c3ccccc23)s1	12%	-14%	8.3µM*	-7%	-13%	?
CCCSc1oc(-c2ccco2)nc1S(=O)(=O)c1ccc(Cl)cc1	.	-13%	.	.	-7%	.
COc1ccc2c(c1)-c1nc(/N=C/c3c(O)ccc4ccccc34)sc1CC2	-33%	?	11%	13µM*	-18%	4.7µM*
C/C(=N\Nc1cc(-c2ccccc2)nc(-c2ccccc2)n1)c1ccc(O)c(C)c1	?	0%	?	3.5µM*	?	0%
N#CC(C(=O)NCCc1ccccc1)c1nc2ccccc2nc1N1CCCCC1 (configuration not stated)	10%	.	?	-12%	-8%	54%
O=C(c1cc(S(=O)(=O)N2CCOCC2)ccc1F)N(CCc1ccccc1)Cc1ccccc1	.	-12%	9.3µM*	?	-4%	?
O=C(NCc1ccc(F)cc1Cl)C1CCN(S(=O)(=O)N2CCC3(CC2)OCCO3)CC1	-12%	-3%	-2%	-3%	-7%	-11%
CC1CCCCN1S(=O)(=O)c1ccc(NC(=O)c2cccs2)cc1 (configuration not stated)	-39%	-5%	15µM*	?	?	?
O=C(Oc1ccccc1N1C(=O)CCC1=O)c1ccco1	5%	i	-9%	18%	-13%	9.3µM*
CC1Sc2ccc(S(=O)(=O)N3CCC(C(=O)Nc4ccc(Cl)cc4)CC3)cc2NC1=O (configuration not stated)	-13%	.	?	?	.	13µM*
c1coc(CNc2ncnc3c2[nH]c2ccccc23)c1	.	-21%	.	.	?	.
CCOC(=O)c1c(NC(=O)CN2CCN(c3ccccn3)CC2)sc2c1CCCC2	-27%	.	.	.	.	.
Fc1ccc(NC(=S)N2CCN(c3cccc(C(F)(F)F)c3)CC2)cc1	2%	?	0%	-13%	-20%	3%
SMILES	NS1 function inh	VACV mCherry inh	Pf growth 48h	HCV inh	Vaccinia Venus	Pf growth 96h
CCOC(=O)CNC(=O)Cn1cnc2sc(C)c(S(=O)(=O)N3CCOCC3)c2c1=O	5%	-8%	22%	-2%	0%	?
CCCS(=O)(=O)N1CCc2ccc(NC(=O)c3ccccc3Cl)cc2C1	-6%	-5%	15%	-25%	-22%	22%
CCC12CCCN3CCc4c(n(c5ccccc45)C(O)(C(=O)OC)C1)C32 (configuration not stated)	3%	i	-15%	9%	-1%	-6%
CCCn1c(-c2ccc(OC)cc2)nc2nc3ccccc3nc21	-13%	.	9%	-2%	.	3.7µM*
CSc1nc(C)c2c(n1)N(c1ccc(C(F)(F)F)cc1)CC2	7%	.	19%	2%	7%	141%
CCOc1cc(C(=O)N/N=C/c2ccoc2)cc(OCC)c1OCC	12%	.	-8%	-16%	.	?
O=C(NCc1ccco1)c1ccc(Cl)c(S(=O)(=O)N2CCCC2)c1	.	.	9.3µM*	2%	.	2.6µM*
CN1CCN(CCCNC(=O)c2ccc(Cn3c(=S)[nH]c4ccc(Br)cc4c3=O)cc2)CC1	.	-2%	?	7.9µM*	-9%	1%
O=C(c1ccc(Cl)c(Cl)c1)N1CCC(=O)N([C@H](COCc2ccccc2)Cc2ccccc2)CC1	.	i	.	.	-9%	.
COC(=O)C1C(=O)C(C(=O)/C=C/c2ccccc2)C(=O)CC1(C)C (configuration not stated)	.	11µM*	?	-7%	?	-27%
CC(C)n1nccc1N(Cc1ccc(Cl)cc1)S(=O)(=O)c1ccccc1	-72%	-14%	?	-13%	-7%	?
COC(=O)c1c(SCC(=O)Nc2ccc(C)cc2)nc(=O)[nH]c1C	.	-10%	9%	10%	-7%	-22%
CC(C)Cn1c(-c2ccco2)csc1=Nc1cccnc1	-12%	-6%	15µM*	2%	1%	?
Cc1ccccc1-c1cc(C(=O)NCc2ccc3c(c2)OCO3)n(CC2CC(c3cccnc3)=NO2)n1 (configuration not stated)	.	i	?	-15%	?	4.1µM*
CCOC(=O)C1CCN(S(=O)(=O)c2ccc(OC)c(OC)c2)CC1	0%	.	.	-3%	.	3%
O=C(NC1CCCC1)c1ccc2c(c1)N(Cc1ccccc1)CCS2	5%	.	?	?	.	10µM*
CCCc1cc(O)c2c(C)cc(=O)oc2c1	-41%	?	?	-8%	-12%	12µM*
